Data as given in publication PMC5540273 (PLoS ONE, 2017).

Tests used:
Conditions in all cases: concentration: 1 μM, replicates: in singlicate; n = 1
IKK-alpha = system: T1, IKK-alpha
T1 construct: gene CHUK

IKK-beta = system: T2, IKK-beta
T2 construct: gene IKBKB

IKK-epsilon = system: T3, IKK-epsilon
T3 construct: gene IKBKE

INSRR = system: INSRR
INSR = system: INSR
IRAK1 = system: IRAK1
IRAK3 = system: IRAK3
IRAK4 = system: IRAK4
ITK = system: ITK
[1] = system: JAK1(JH1domain-catalytic)
[2] = system: JAK1(JH2domain-pseudokinase)
[3] = system: JAK2(JH1domain-catalytic)
[4] = system: JAK3(JH1domain-catalytic)
JNK1 = system: T4, JNK1
T4 construct: gene MAPK8

JNK2 = system: T5, JNK2
T5 construct: gene MAPK9

JNK3 = system: T6, JNK3
T6 construct: gene MAPK10

KIT-autoinhibited = system: KIT-autoinhibited
KIT = system: KIT
LATS1 = system: LATS1
LATS2 = system: LATS2
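Note: KINOMEscan kinase panel screen.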

Compound	%Inh (IKK-alpha) [%]	%Inh (IKK-beta) [%]	%Inh (IKK-epsilon) [%]	%Inh (INSRR) [%]	%Inh (INSR) [%]	%Inh (IRAK1) [%]	%Inh (IRAK3) [%]	%Inh (IRAK4) [%]	%Inh (ITK) [%]	%Inh [1] [%]	%Inh [2] [%]	%Inh [3] [%]	%Inh [4] [%]	%Inh (JNK1) [%]	%Inh (JNK2) [%]	%Inh (JNK3) [%]	%Inh (KIT-autoinhibited) [%]	%Inh (KIT) [%]	%Inh (LATS1) [%]	%Inh (LATS2) [%]
COC(=O)Nc1nc2ccc(Oc3ccc(CC(=O)Nc4cc(C(F)(F)F)ccc4F)cc3)cc2[nH]1 [GW680903]	7	1	0	0	0	26	0	14	14	6	0	7	0	1	6	0	8	100	12	0
O=C(Nc1c(F)cccc1F)c1cc(C(=O)c2ccccc2F)c[nH]1 [GSK1326180]	0	0	0	5	17	0	7	0	0	3	0	0	0	4	17	0	0	9	0	0
c1ccc(Oc2ccc(Nc3ccnc4cc(-c5ccc(CN6CCCCC6)o5)ccc34)cc2)nc1 [GW567143]	12	8	0	5	10	24	0	6	10	0	0	2	0	22	30	7	8	96.5	0	0
COc1ccc(C2=C(Nc3cccc(O)c3)C(=O)NC2=O)cc1 [SB-390766]	26	44	0	0	2	60	0	45	7	58	0	13	0	21	16	1	2	14	0	0
Cn1cc(-c2ccc3c(c2)CCN3C(=O)Cc2cc(F)cc(F)c2F)c2c(N)ncnc21 [GSK2634140]	0	12	75	0	0	7	6	0	20	1	0	11	0	15	24	4	0	99.1	80	7
Cc1ccc(C)c(NC(=O)Nc2ccc(C)c(-c3ccc(C(=O)Nc4ccncc4)cc3)c2)c1 [GSK1398473]	0	8	0	0	0	5	1	19	13	0	0	0	0	15	14	6	0	99.9	3	0
Cc1ccc(NC(=O)c2cccc(N3CCCCC3)c2)cc1-c1ccc(C(=O)NCC2CC2)cc1 [GSK1917008]	54	29	15	4	12	17	11	20	26	0	19	15	0	22	30	10	6	79	0	16
Cl.Cl.NC(CNC(=O)c1cc(Br)c(-c2ccnc3[nH]ccc23)s1)c1ccccc1 (stereo not drawn) [GSK1322949]	73	69	18	0	9	90.4	55	11	31	24	0	94.3	96.8	44	37	28	0	38	54	93.7
COc1cccc(C2=C(Nc3cccc(O)c3)C(=O)NC2=O)c1 [SB-390771]	2	18	40	0	3	29	9	38	10	9	0	15	94.2	46	50	28	0	15	0	1
O=C(Nc1n[nH]c2cc(-c3cccs3)ccc12)C1CC1 [SB-731284]	57	73	0	0	40	35	9	45	0	0	22	40	0	57	33	48	39	58	0	5
Cc1cccc(Nc2nc(NCCN)ncc2C(N)=O)c1 [GSK1292139]	28	16	0	0	22	61	0	60	8	27	96.6	54	0	43	4	23	9	72	0	76
Cc1ccc(NC(=O)c2ccc(Cl)c(Cl)c2)cc1-c1ccc(C(=O)Nc2ccncc2)cc1 [GSK1398460]	0	10	24	0	0	0	3	7	10	9	0	0	0	11	4	0	9	100	0	3
Cc1ccc(O)cc1Nc1ccnc2ccc(C(C)(C)C)cc12 [GW856805]	52	45	6	18	16	13	0	0	0	2	20	64	0	43	29	15	22	96.9	0	0
Nc1cccc(-c2ccc3c(N)n[nH]c3c2)c1 [GSK2193613]	0	0	11	0	0	10	0	0	10	0	12	8	0	18	13	3	83	23	0	27
O=C(O)C(F)(F)F.O=c1[nH]ccc2nc(N[C@@H]3CCNC3)nc(Nc3ccc4c(c3)S(=O)(=O)CC4)c12 [GSK2181306]	87	60	61	40	58	98.4	0	15	30	89	98	98.4	100	83	54	78	0	73	51	80
N#CC1(c2cccc(C(=O)Nc3cccc(Oc4ccc5nc(NC(=O)C6CC6)sc5n4)c3)c2)CC1	0	0	0	0	0	0	0	0	0	8	15	0	0	0	0	0	76	99.9	0	0
Nc1ncc(-c2ccc3nccc(-c4ccncc4)c3c2)cc1S(=O)(=O)N1CCCCC1 [GSK1693850]	0	0	12	0	0	39	86	10	12	10	14	0	0	35	18	29	0	44	21	0
CN(C)c1ncnc2nc[nH]c12 [SKF-31736]	23	15	0	9	0	43	0	4	0	0	34	0	30	23	0	0	19	0	0	0
CC(C)(C)c1ccc(C(=O)Nc2cn3cc(-n4ccnc4)ccc3n2)cc1	2	9	0	5	26	21	55	65	14	11	2	26	0	5	0	0	20	98.4	0	0
CCn1cnc2c(NCc3ccccc3)ncnc21 [SKF-96418]	26	19	0	0	2	25	0	0	0	6	24	40	5	11	0	0	9	0	0	0
COc1cccc(CC(=O)N2CCc3cc(-c4cn(C)c5ncnc(N)c45)ccc32)c1 [GSK2608899]	0	60	75	13	9	0	14	0	12	8	0	0	0	4	16	3	11	100	0	10
